This is an account of results in PubChem BioAssay (NCI).

Values joined by “and” are separate entries in the source; they are usually repeats but may differ in a detail not shown here. Equal values may be shown once. About 83,000 compounds went through this panel and 20% of them were active in at least one assay; those are over-represented in the sample as a whole.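 Cell lines were cultured in 96-well plates, exposed to a single compound concentration, and assessed for percent growth 48 hours later.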 Active and inactive are the calls of the source. How the source made its calls: active means growth percent below 10; inactive means the rest.

Among the test systems are SR leukemia; RPMI-8226 leukemia; OVCAR-8 ovarian; OVCAR-5 ovarian; OVCAR-4 ovarian; SK-OV-3 ovarian; IGROV1 ovarian; OVCAR-3 ovarian; HS 578T breast; NCI/ADR-RES ovarian; T-47D breast; BT-549 breast; MDA-MB-435 melanoma; SW-620 colon; MCF7 breast; HCT-116 colon; HCC-2998 colon; KM12 colon.
Test in all cases: NCI-60 one-dose screen, 48 h (100 = growth as untreated, 0 = no growth, -100 = all killed)
Conditions in all cases: 10 µM unless noted

Turning to `Cc1ccc(NC(=O)c2ccc(CN3CCN(C)CC3)cc2)cc1Nc1nccc(-c2cccnc2)n1`, the growth with SR leukemia was 85.4% (inactive) and -22.5% (active); in the assay with RPMI-8226 leukemia, 87.4% (inactive) and 38.3% (inactive); in the assay on OVCAR-8 ovarian, 91.6% (inactive) and 67.7% (inactive); with OVCAR-5 ovarian, 123% (inactive) and 97.5% (inactive); in the assay with OVCAR-4 ovarian, 100% (inactive) and 93.1% (inactive); in the assay with SK-OV-3 ovarian, 106% (inactive) and 107% (inactive). Moreover, the growth was 119% (inactive) and 98.3% (inactive) with IGROV1 ovarian; 110% (inactive) and 84% (inactive) with OVCAR-3 ovarian; 90.1% (inactive) in the assay with HS 578T breast; 101% (inactive) and 91.4% (inactive) in the assay on NCI/ADR-RES ovarian; 81.4% (inactive) and 57.8% (inactive) in the assay with T-47D breast; 105% (inactive) and 61.1% (inactive) in the assay on BT-549 breast. Further, the growth in the assay on MDA-MB-435 melanoma was 92.6% (inactive) and 77.7% (inactive); with SW-620 colon, 110% (inactive) and 88.6% (inactive); with MCF7 breast it was 91.9% (inactive) and 55.7% (inactive); in the assay with HCT-116 colon, 81.4% (inactive) and 55.1% (inactive); with HCC-2998 colon it was 122% (inactive) and 96.8% (inactive); with KM12 colon it was 107% (inactive) and 69% (inactive).

As to `COc1nc(=O)n(C2C=CC(=O)O2)cc1F` (centres undefined), the growth was -19.8% (active) in the assay on SR leukemia; 70.1% (inactive) with RPMI-8226 leukemia; 46% (inactive) in the assay on OVCAR-8 ovarian; 129% (inactive) with OVCAR-5 ovarian; 71.3% (inactive) in the assay with OVCAR-4 ovarian; 98.7% (inactive) in the assay on SK-OV-3 ovarian. For the same compound, the growth is 116% (inactive) in the assay on IGROV1 ovarian; 33.8% (inactive) with OVCAR-3 ovarian; 94.4% (inactive) in the assay on HS 578T breast; 111% (inactive) in the assay with NCI/ADR-RES ovarian; 41.7% (inactive) in the assay with T-47D breast; 81.2% (inactive) with BT-549 breast. Also, the growth in the assay with MDA-MB-435 melanoma was 79% (inactive); in the assay with SW-620 colon, 46.3% (inactive); in the assay with MCF7 breast it was 31.9% (inactive); in the assay with HCT-116 colon it was 34.3% (inactive); with HCC-2998 colon, 133% (inactive); in the assay with KM12 colon it was 103% (inactive).

As for `CN1CCCc2cc(/C=C3\SC(=S)N(C(Cc4ccc(O)cc4)C(=O)O)C3=O)ccc21` (centres undefined), the growth with SR leukemia was 105% (inactive); with RPMI-8226 leukemia, 95.8% (inactive); in the assay with OVCAR-8 ovarian, 99.2% (inactive); with OVCAR-5 ovarian it was 101% (inactive); in the assay with OVCAR-4 ovarian it was 98.2% (inactive); in the assay with SK-OV-3 ovarian, 107% (inactive). In addition, the growth is 102% (inactive) with IGROV1 ovarian; 95.5% (inactive) with OVCAR-3 ovarian; 102% (inactive) in the assay on HS 578T breast; 100% (inactive) with NCI/ADR-RES ovarian; 87.1% (inactive) with T-47D breast; 106% (inactive) with BT-549 breast. Also, the growth in the assay with MDA-MB-435 melanoma was 103% (inactive); in the assay with SW-620 colon it was 102% (inactive); with MCF7 breast it was 94.5% (inactive); in the assay with HCT-116 colon it was 106% (inactive); in the assay on HCC-2998 colon it was 93.6% (inactive); in the assay on KM12 colon, 105% (inactive).

As to `COc1ccc(/C=N/C2=C(C#N)C(c3ccccc3)c3c(ccc4ccccc34)O2)cc1` (centres undefined), the growth in the assay with SR leukemia was 17.5% (inactive); with RPMI-8226 leukemia, -2.96% (active); with OVCAR-8 ovarian, 37.6% (inactive); in the assay on OVCAR-5 ovarian it was 48.8% (inactive); in the assay with OVCAR-4 ovarian, 52.3% (inactive); with SK-OV-3 ovarian it was 45.3% (inactive). The growth with IGROV1 ovarian is 23.5% (inactive); in the assay on OVCAR-3 ovarian, -11% (active); in the assay with HS 578T breast, 17.5% (inactive); with NCI/ADR-RES ovarian, 10.3% (inactive); in the assay on T-47D breast, 36.3% (inactive); in the assay with BT-549 breast it was 35.7% (inactive). Further, the growth was -59.2% (active) with MDA-MB-435 melanoma; 29.4% (inactive) in the assay on SW-620 colon; 15.4% (inactive) in the assay on MCF7 breast; 24.8% (inactive) in the assay with HCT-116 colon; 48.8% (inactive) with HCC-2998 colon; 29.1% (inactive) with KM12 colon.

For `O=C1C(Nc2ccc(Cl)cc2)=C(I)C(=O)c2ncccc21`, the growth in the assay on SR leukemia is 4.45% (active); in the assay on RPMI-8226 leukemia, -2.24% (active); in the assay on OVCAR-8 ovarian, -65.1% (active); with OVCAR-5 ovarian, 60.4% (inactive); in the assay on OVCAR-4 ovarian, -91.4% (active); with SK-OV-3 ovarian, 83.3% (inactive). For the same compound, the growth is -76.2% (active) in the assay on IGROV1 ovarian; -88.3% (active) in the assay on OVCAR-3 ovarian; 39.9% (inactive) in the assay with HS 578T breast; -0.0242% (active) with NCI/ADR-RES ovarian; -34.2% (active) with T-47D breast; 53.3% (inactive) in the assay on BT-549 breast. Moreover, the growth was -80.5% (active) in the assay on MDA-MB-435 melanoma; -27% (active) in the assay with SW-620 colon; -34.3% (active) with MCF7 breast; -57.3% (active) with HCT-116 colon; 79.5% (inactive) in the assay with HCC-2998 colon; 39.8% (inactive) in the assay on KM12 colon.

For `NCCOCCOc1ccccc1`, the growth is 101% (inactive) with SR leukemia; 88.7% (inactive) with RPMI-8226 leukemia; 107% (inactive) in the assay with OVCAR-8 ovarian; 104% (inactive) in the assay on OVCAR-5 ovarian; 98% (inactive) in the assay on OVCAR-4 ovarian; 112% (inactive) in the assay with SK-OV-3 ovarian. Moreover, the growth with IGROV1 ovarian was 103% (inactive); in the assay with OVCAR-3 ovarian, 106% (inactive); in the assay with HS 578T breast, 115% (inactive); in the assay on NCI/ADR-RES ovarian, 102% (inactive); in the assay on T-47D breast it was 101% (inactive); with BT-549 breast, 106% (inactive). The growth in the assay with MDA-MB-435 melanoma was 107% (inactive); in the assay on SW-620 colon, 102% (inactive); in the assay on MCF7 breast, 91.2% (inactive); in the assay on HCT-116 colon, 99.4% (inactive); in the assay with HCC-2998 colon, 94.2% (inactive); with KM12 colon, 105% (inactive).

Turning to `O=C(Nc1ccc(F)cc1)c1cc2cc(Nc3nc(-c4ccccc4)nc4ccccc34)ccc2oc1=O`, the growth in the assay with SR leukemia was 86.6% (inactive); with RPMI-8226 leukemia, 97.9% (inactive); in the assay on OVCAR-8 ovarian it was 100% (inactive); in the assay with OVCAR-5 ovarian it was 106% (inactive); in the assay with OVCAR-4 ovarian it was 111% (inactive); with SK-OV-3 ovarian, 98.2% (inactive). For the same compound, the growth is 101% (inactive) in the assay with IGROV1 ovarian; 105% (inactive) in the assay on OVCAR-3 ovarian; 103% (inactive) in the assay with HS 578T breast; 95.5% (inactive) with NCI/ADR-RES ovarian; 95.7% (inactive) in the assay on T-47D breast; 100% (inactive) with BT-549 breast. In addition, the growth in the assay on MDA-MB-435 melanoma was 108% (inactive); in the assay on SW-620 colon, 107% (inactive); in the assay with MCF7 breast it was 97.9% (inactive); in the assay with HCT-116 colon, 96.3% (inactive); in the assay on HCC-2998 colon it was 113% (inactive); in the assay on KM12 colon, 102% (inactive).

In the case of `c1ccc(-c2cc(-c3cc(-c4ccccc4)on3)no2)cc1`, the growth is 61.6% (inactive) in the assay on SR leukemia; 88.1% (inactive) in the assay with RPMI-8226 leukemia; 74.6% (inactive) in the assay on OVCAR-8 ovarian; 77.1% (inactive) in the assay with OVCAR-5 ovarian; 96.7% (inactive) in the assay with OVCAR-4 ovarian; 109% (inactive) in the assay with SK-OV-3 ovarian. Besides, the growth with IGROV1 ovarian is 63.6% (inactive); in the assay with OVCAR-3 ovarian, 127% (inactive); in the assay on HS 578T breast it was 116% (inactive); with NCI/ADR-RES ovarian, 69.7% (inactive); in the assay on T-47D breast it was 85.2% (inactive); with BT-549 breast, 99.4% (inactive). The growth in the assay on MDA-MB-435 melanoma is 102% (inactive); in the assay with SW-620 colon, 51.5% (inactive); in the assay on MCF7 breast, 49.1% (inactive); in the assay with HCT-116 colon, 41.8% (inactive); in the assay with HCC-2998 colon it was 94.2% (inactive); in the assay with KM12 colon, 92.8% (inactive).
